Assay outcomes deposited in PubChem by National Center for Advancing Translational Sciences (NCATS).
The list is not random: actives were taken first. Their share in the collection is about 7.4%.
Rab9 prom act – qHTS Assay for Rab9 Promoter Activators; Potency, µM (top dose mostly 9.22 µM), inactives show at the top dose activation, negative = inhibition, actives largely listed as activators; hit rate 2.8% among 320,000; Huh7 Rab9 promoter-luciferase reporter, luminescence, 24 h; AID 485297, 2010; further: % of control where 0% means no effect; nearly all actives have a fitted effect of over 60% in size
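Rab9 promoter-driven luciferase in stably transfected Huh7 cells; 1500 cells/well rested 2 h, exposed to compound in DMSO for 24 h at 37 °C, 5% CO2. Luminescence read 10 min after adding luciferase reagent at ambient temperature.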
FLuc counter – qHTS profiling assay for firefly luciferase inhibitor/activator using purifed enzyme and Km concentrations of substrates (counterscreen for miR-21 project). Luciferin 4-monooxygenase (Photinus pyralis), P08659. purified FLuc, Km substrates, luminescence inhibition. Potency, µM (doses to about 57.5 µM), for the others: at the highest dose activity change, negative = inhibition, actives largely listed as inhibitors. hit rate 6.9% among 360,000. AID 588342, 2011;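 further: plate controls were vehicle for no effect and reference inhibitor for full effect; nearly all actives have a fitted effect of over 55% in size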
Target sequence (P08659 whole entry, looked up): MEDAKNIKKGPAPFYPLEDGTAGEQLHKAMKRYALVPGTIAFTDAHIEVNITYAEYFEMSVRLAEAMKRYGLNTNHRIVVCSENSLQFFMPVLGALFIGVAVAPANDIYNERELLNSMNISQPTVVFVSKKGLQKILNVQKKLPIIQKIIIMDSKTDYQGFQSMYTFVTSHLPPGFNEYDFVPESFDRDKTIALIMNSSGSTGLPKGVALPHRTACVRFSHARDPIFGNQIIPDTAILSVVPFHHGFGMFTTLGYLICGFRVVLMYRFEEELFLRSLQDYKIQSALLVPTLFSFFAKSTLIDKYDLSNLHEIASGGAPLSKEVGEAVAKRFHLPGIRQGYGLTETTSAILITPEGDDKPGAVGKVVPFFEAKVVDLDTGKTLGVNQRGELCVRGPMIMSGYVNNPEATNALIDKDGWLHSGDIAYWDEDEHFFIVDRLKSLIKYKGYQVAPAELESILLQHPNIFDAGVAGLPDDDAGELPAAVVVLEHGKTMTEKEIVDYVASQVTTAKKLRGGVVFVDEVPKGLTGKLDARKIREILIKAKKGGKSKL
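Biochemical qHTS of compounds, final roughly 60 µM downward over six points, against 10 nM purified firefly luciferase using Km concentrations of substrates (10 uM D-luciferin, 10 uM ATP) in Tris acetate pH 7.5 buffer; luminescence output.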
NPC1 promoter act – qHTS Assay for NPC1 Promoter Activators | AID 485313, 2010 | hit rate 2.4% among 320,000 | Huh7 NPC1 promoter luciferase reporter, 24 h | Potency, µM (doses to about 9.22 µM), for inactives: at the highest dose activation, usual class: activators; further: % of control where 0% means no effect; nearly all actives have a fitted effect of over 60% in size
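Cells: Huh7 expressing luciferase under the NPC1 promoter, 1500/well. Seeded 2 h, compound added, incubated 24 h at 37 °C. Luciferase reagent, 10 min ambient, then luminescence.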
p53 reactivator – qHTS assay for re-activators of p53 using a Luc reporter. H1299 p53-A138V BP100-luciferase reporter, luminescence, 24 h. AID 504706, 2011. Potency, µM (series often up to 92.2 µM), without a hit: at the highest dose activity change, positive = activation, hits mostly activators. hit rate 0.063% among 320,000; further: % of control where 0% means no effect; nearly all actives have a fitted effect of over 45% in size
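p53-null H1299 cells stably carrying temperature-sensitive p53-A138V and a BP100-luciferase reporter were pinned with compounds (4-point, 1:5 series) and held 24 hrs at 37 deg C. Luminescence was read 10 min after detection reagent.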
SMN2 splice up – qHTS Assay for Enhancers of SMN2 Splice Variant Expression; HEK293 SMN2-luciferase splicing reporter, luminescence, 30-36 h; Potency, µM (titrated, usually from 46.1 µM), for inactives: at the highest dose activity change, positive = activation, hits mostly activators; hit rate 2.8% among 210,000; further: % of control where 0% means no effect; nearly all actives have a fitted effect of over 55% in size
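HEK293 cells carry an SMN2 […]–luciferase reporter in which exon 7 inclusion puts luciferase in frame. Cells were plated 10-12 h before compound addition, then incubated 30-36 h at 37C. ONE-Glo luminescence was read; sodium butyrate at 4.5 mM final served as control.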
ELG1 genotoxic – qHTS screen for small molecules that induce genotoxicity in human embryonic kidney (HEK293T) cells expressing luciferase-tagged ELG1; HEK293T ELG1-luciferase reporter, luminescence, 16 h; Potency, µM (top dose mostly 46 µM), inactives show at the highest dose activity change, positive = activation, actives largely listed as activators; hit rate 1.3% among 330,000; further: % of control where 0% means no effect; nearly all actives have a fitted effect of over 60% in size
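ELG1-luciferase HEK293T cells, 2,000/well; compound pinned in; 16 hr, 37 °C, 5% CO2; ONE-Glo, 30 min RT; luminescence on CCD imager.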
An asterisk follows results filed as active; u = inconclusive; x = no result given; [ ] = remark or other dose. The call rests on the fitted dose curve; in most records, active means well fitted curve in the direction sought with a large enough effect; inconclusive means small, poorly fitted or top-dose-only effect, or another doubt; inactive means no such curve, though single readings can be large; an effect the other way counts as inactive or inconclusive. Potency means the concentration at half of the fitted maximal effect.

SMILES	Rab9 prom act	FLuc counter	NPC1 promoter act	p53 reactivator	SMN2 splice up	ELG1 genotoxic
Cc1ccc(NC(=O)Cn2c(=O)n(CC(=O)NCCc3ccccc3)c(=O)c3ccccc32)cc1C	x	-7%	x	x	1%	x
COC(=O)c1ccc(CN2CCN(CC=C(C)C)C(CCO)C2)cc1 (centres undefined)	-2%	17µM*	-1%	1%	x	2%
Cc1ccc2nc(SCC3CCCCO3)[nH]c2c1 (centres undefined)	0.11µM*	1.2µM*	0.4µM*	2%	x	u
COc1ccc(Cl)cc1/C=C/c1ccc2cccc(O)c2n1	3.5µM*	17µM*	4µM*	u	x	u
CN1CCN(CCCNC(=O)CCCOc2cc(=O)n(C)c3ccccc23)CC1	-10%	15%	-5%	3%	16%	5%
CCOc1ccc(NC(=O)CSc2oc(-c3ccccc3)nc2S(=O)(=O)c2ccc(Cl)cc2)cc1	x	3%	x	x	x	x
Cc1cccc(C(=O)NNC(=O)c2ccccc2O)c1	u	21µM*	3.2µM*	x	x	u
CC(C)(C)C(=O)/C=C/c1ccc(Oc2ccccc2)cc1	6.3µM*	6µM*	u	20%	x	u
Cc1ccc(C(=O)Nc2ccc3oc(-c4cccnc4)nc3c2)c(Cl)c1	x	u	x	x	-5%	x
CCCC(=O)Nc1ccc(C2C(=O)c3ccccc3C2=O)cc1	3.5µM*	1.1µM*	1.6µM*	-1%	x	20%
O=C(N/N=C/c1cn(-c2ccccc2)nc1-c1cccnc1)c1ccc(F)cc1	-8%	-12%	-2%	-1%	0%	-13%
Cc1cc(C)cc(N(CC(=O)N2CCCCCC2)S(C)(=O)=O)c1	1%	4%	2%	x	x	4%
O=C(NCc1ccc(Cl)cc1)C1CC(O)CN1S(=O)(=O)c1ccc(Cl)cc1 (centres undefined)	-7%	-1%	1%	1%	x	-2%
COC(=O)c1cccc(CN2C(=O)SC(Nc3ccc(C)cc3)C2=O)c1 (centres undefined)	7%	-3%	-3%	-1%	-8%	0%
O=C(NCCc1ccccc1)c1ccc2nc(-c3ccco3)c(-c3ccco3)nc2c1	7%	21µM*	0%	-2%	-2%	-4%
CCN(CC(=O)Nc1c(F)cccc1F)C(=O)/C=C/c1ccc(C)cc1	u	19µM*	u	u	x	u
COc1ccc(-c2csc(NC(=O)C3CCN(C(=O)c4ccc(F)cc4)CC3)n2)cc1OC	-20%	-5%	-11%	x	x	-11%
COc1ccc(NC(=O)c2sc3nc(C)c(C(=O)Nc4ccc(C)cc4C)c(-c4ccc(C)o4)c3c2N)cc1	x	3%	x	x	-14%	x
N=C(N)[C@H](N=Nc1ccccc1)C(N)=O	x	x	x	x	-20%[9.22 µM]	x
O=c1c2ccccc2cnn1-c1ccc(Cl)cc1	1µM*	5.4µM*	1.4µM*	25µM*	10µM*	u
CCOC(=O)c1c(-c2ccccc2)oc2ccc(OCc3ccccc3Br)cc12	x	0%	x	x	-2%	x
COc1ccc(-c2cn3c(n2)sc2cc(C(=O)Nc4ccc(F)cc4Cl)ccc23)cc1	x	19µM*	x	x	u	x
CCc1ccc(OCC(=O)Nc2cc(S(=O)(=O)CC)ccc2O)cc1	-10%	24µM*	-2%	22%	-11%	-2%
CC(C)C(=O)Nc1ccc(NC(=O)c2ccc3c(c2)OCO3)cc1	9%	-5%	5%	x	x	u
COc1ccc(C(=O)ON=C2CCN(c3ccc([N+](=O)[O-])cc3)CC2)cc1	17%	u	9%	-4%	-2%	-2%
SMILES	Rab9 prom act	FLuc counter	NPC1 promoter act	p53 reactivator	SMN2 splice up	ELG1 genotoxic
COc1cccc(C(=O)Nc2cccc(-c3cn4ccsc4n3)c2)c1OC	x	15µM*	x	x	x	x
COc1c(O)ccc2c1CN1CCc3cc4c(cc3[C@@H]1C2)OCO4	x	x	x	x	-6%[9.22 µM]	x
CCCCOc1ccc(C(=O)Nc2onc3c2CCCC3)cc1	x	1.7µM*	x	x	22µM*	x
O=C(COc1ccc2ccccc2c1Br)N1CCN(c2ccccn2)CC1	-3%	-10%	-4%	-2%	-36%	-5%
CCOc1cc(C(=O)Nc2ccc(-c3nc4ccccc4s3)cc2Cl)cc(OCC)c1OCC	x	13µM*	x	x	x	x
CSc1nnc(NC(=O)c2ccc(S(=O)(=O)N(C)C)cc2)s1	0.56µM*	11µM*	1.6µM*	6%	13µM*	u
Cc1oc2ncnc(N3CCCCC3)c2c1C(=O)N1CCN(c2cccc(C(F)(F)F)c2)CC1	x	-4%	x	x	x	x
CC(=O)c1ccc(OCc2cc(C(=O)N(C)Cc3nc4c(C)cccc4[nH]3)no2)cc1	-5%	0%	-10%	-5%	x	-9%
Cc1ccc(NC(=O)C2CCCN(c3ncccn3)C2)cc1C (centres undefined)	u	17µM*	u	u	x	u
Cc1cc(=O)n(C(C)C(=O)N2CCCc3ccccc32)c2c1c(C)nn2-c1ccccc1 (centres undefined)	x	-5%	x	x	x	x
COc1ccc(CNS(=O)(=O)c2cc(-c3cc(C)no3)ccc2C)cc1OC	-1%	-1%	-2%	-2%	x	-1%[9.26 µM]
CCn1c(/C=C/c2c[nH]c3ccccc23)nc2ccccc2c1=O	1.4µM*	5.4µM*	1.6µM*	13%	x	2.6µM*
CC(C)[C@@H](C(=O)O)N1C(=O)c2ccccc2C1=O	x	x	x	x	-11%[9.22 µM]	x
CCn1ccc2cc(S(=O)(=O)N3CCCN(C(=O)NCC(C)C)CC3)ccc21	x	2%	x	x	x	x
CC(C)=CCN1CCN(Cc2cnc(C)s2)CC1CCO (centres undefined)	0.79µM*	6.7µM*	1.6µM*	13%	x	u
COc1c2c(cc3oc(=O)ccc13)OC(C)(C)C=C2	22%	u	18%	10%	x	13%
CCCN(Cc1cccs1)C(=O)Nc1ccc(Br)cc1F	x	-7%	x	x	x	x
COc1cc2c(cc1OC)C(c1ccc(-c3ccc(Cl)cc3Cl)o1)=NCC2	-4%	15µM*	-8%	-6%	-20%	-13%
